Rows were chosen to be rich in hits. Some 1.5% of all compounds tested hit in one or more screens of this group.
IDE inh: inhibits human insulin-degrading enzyme in HEK cells; FAbetaB cleavage, fluorescence polarization; 320,000 compounds, 0.41% hits; inhibition, % at 5.59 µM;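 active means percent inhibition above the average of all tested compounds plus 3 SD, set per screening campaign, cut at about 16% in these data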;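 further: IDE supplied by intact live HEK cells; FP after avidin binding of uncleaved biotin substrate so inhibition keeps polarization high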
CRFR2-BP ag: CRF-BP/CRF-R2 complex agonism; HEK293 CRF-R2/CRF-BP, calcium dye fluorescence (FLIPR); percent of saturating CRF peptide response; activation, % at 13.2 µM; 350,000 compounds, 0.46% hits;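 active means activation of at least 50%, plus an integration ratio under a set limit after plate pattern correction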
IDE act: activators of human insulin-degrading enzyme in cells; P14735; HEK cells, FAbeta-B cleavage, fluorescence polarization; 0% vehicle, 100% cell-free pure enzyme wells; activation, % at 5.96 µM; 340,000 compounds, 0.073% hits;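 active means activation above the mean of all tested compounds plus 3 SD, set per screening campaign, cut at about 17% in these data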
CRFBP-R2 block: blocks CRF-induced signaling of the CRF-BP/CRF-R2 complex; inhibition, % at 11.8 µM; HEK293 CRF-R2/CRF-BP, CRF-induced calcium fluorescence; AID 588475; 350,000 compounds, 0.59% hits;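 active means inhibition of the ligand-induced calcium signal above about 50% at the single tested concentration, limit read from the data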
RTF Ca sens inh: cardiac RTF calcium desensitization | AID 493244 | inhibition, % at 7.15 µM | 340,000 compounds, 0.12% hits | IANBD-labeled cardiac RTF, Ca2+ fluorescence;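 active means inhibition above the mean inhibition of all tested compounds plus 3 SD, cut at about 17% in these data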;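 further: assay run at fixed EC70 calcium of 1.6 mM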
cardiac RTF act: cardiac RTF calcium sensitization; P19429+P45379; IANBD-labeled TnC RTF fluorescence at EC20 calcium; 0% EC20 calcium, 100% full calcium; activation, % at 7.2 µM; 340,000 compounds, 0.24% hits; AID 493008;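 active means activation above the mean over all tested compounds plus 3 SD, cut at about 30% in these data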;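 further: rise in fluorescence read as greater calcium sensitivity of cardiac thin filaments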
Large screens that a line does not name were inactive.

COC(=O)c1sccc1NS(=O)(=O)c1ccccc1	CRFBP-R2 block 118
COc1ccc2nc(N3CCC(O)CC3)c(C#N)cc2c1	CRFR2-BP ag 52
N#CC1(C#N)C(c2ccccc2)OC23CCCCCC2C1(C#N)C(=N)O3 (centres undefined)	none
CCOC(=O)C(C(=O)OCC)c1cc(Br)c2noc3c2c1C(=O)c1ccccc1-3	cardiac RTF act 96
CN(C)c1ccc(NC2=C(Cl)C(=O)c3ccccc3C2=O)cc1	CRFBP-R2 block 75
CC1CCCN(CCCNC(=O)CN2C(=O)CSc3ccc(S(=O)(=O)N4CCOCC4)cc32)C1 (centres undefined)	CRFBP-R2 block 89
COc1ccc(CNC(=O)C2=CC(c3ccc(C)cc3)=NS(=O)(=O)N2C)cc1	none
CCn1cnc2cc(NCc3ccc(C)cc3)ccc21	none
NC(=O)CN1CCN(C(=O)NC2CCCCC2)CC1	none
O=C(NC1CCCCCCC1)c1ccco1	none
O=C(O)c1ccc(N=Nc2c(O)ccc3ncccc23)cc1	IDE act 39
CCCCCCCCCSc1n[nH]c(N)n1	CRFBP-R2 block 68.9
Cc1ccc(NS(=O)(=O)c2ccc(C(=O)N3CC(C)CC(C)C3)cc2)cc1 (centres undefined)	CRFR2-BP ag 117
COc1c(F)c(F)c(C(=O)O)c(Nc2cccc(C)c2)c1F	none (no result: IDE act, RTF Ca sens inh, cardiac RTF act)
COc1ccc(CC(=O)Nc2ccc(S(=O)(=O)N(C)C3CCN(C)CC3)cc2)cc1	none
Cc1cc(C)nc(/N=C(\N)Nc2ccc(OCc3ccccc3)cc2)n1	CRFR2-BP ag 124
C#CCOCCOCCOCCNc1nc(N2CCOCC2)nc(N2CCN(C(=O)[C@H](C)n3cc(CCC(=O)O)nn3)CC2)n1	none (no result: IDE inh)
O=C(CSCc1ccccc1Br)NNC(=S)NCc1ccco1	CRFBP-R2 block 77.2
CCOC(=O)c1c(CC(C)C)csc1NC(=O)C(C)C	none
COC(=O)c1ccncc1N	none
Clc1ccc2c(NCc3ccccn3)ccnc2c1	none
COc1ccc([N+](=O)[O-])c(O)c1C(C)=O	none (no result: IDE inh)
Cc1ccc(NC(=O)/C(=C/c2ccco2)c2ccccc2)c(C)c1	none
Cc1cccc(/C(N)=N/OC(=O)COc2ccc(Cl)cc2)c1	none
COc1ccc(Nc2nc(Cl)nc(NCc3ccco3)n2)c(OC)c1	CRFBP-R2 block 55.9
O=C(CSc1nc2ccccc2n1CCc1ccccc1)NC1CC1	none
O=C(CCSCc1ccc(Cl)cc1)NCc1cccs1	RTF Ca sens inh 17.8
O=C1c2ccccc2C(=O)N1c1ncc(Cc2ccc(Cl)cc2)s1	CRFR2-BP ag 207.6
C/C(=N\Nc1cc(C)nc(-c2ccccc2O)n1)c1ccccc1	none
Cc1ccsc1C(=O)N(C)CC(=O)N(CC(C)C)c1c(N)n(CC(C)C)c(=O)[nH]c1=O	none
C#CCOCCOCCOCCNc1nc(N2CCN(C(=O)CCCCCCCCCCNC(=O)[C@H]([C@@H](C)CC)n3cc(CCCCCN)nn3)CC2)nc(N2CCN(C(=O)CCCCCCCCCCNC(=O)[C@H](CO)n3cc(CCCCCN)nn3)CC2)n1	CRFR2-BP ag 76.6, IDE act 36.9
CCc1nn2c(=O)cc(COc3ccc(/C=C4\C(=N)N5N=C(CC(C)C)SC5=NC4=O)cc3)nc2s1	none (no result: IDE act, RTF Ca sens inh, cardiac RTF act)
CNc1nc2cc([N+](=O)[O-])c([N+](=O)[O-])cc2nc1NC	CRFR2-BP ag 65, CRFBP-R2 block 66
COc1cc(/C=C2\S/C(=N/S(=O)(=O)c3ccc(C)cc3)NC2=O)c([N+](=O)[O-])cc1OC	none
O=C(c1ccc(F)cc1Cl)N(Cc1ccco1)C1CCS(=O)(=O)C1 (centres undefined)	CRFBP-R2 block 75
CCN(CC)C(=O)CSC(Nc1ccc(F)cc1)=C(C#N)C#N	none
O=C(NCc1ccc(OC(F)(F)F)cc1)c1cccc2c1C(=O)c1ccc(N3CCC(Cc4ccccc4)CC3)cc1S2(=O)=O	CRFR2-BP ag 63
CC(=O)N1C[C@H]2CON(C)[C@H]2C[C@H]1c1ccc(-c2ccc(C#N)cc2)cc1	none (no result: IDE inh, IDE act, RTF Ca sens inh, cardiac RTF act)
C=CCCC(=O)N1CCC(n2nccc2NC(=O)c2ccc(OC)cc2)CC1	CRFBP-R2 block 66.3
O=c1cc(CN2CCCc3ccccc32)nc2sccn12	cardiac RTF act 61.9
COc1ccccc1N1CCN(C(=O)C(=O)c2cn(CC(=O)N3CCCC3)c3ccccc23)CC1	CRFBP-R2 block 61.9
CC(=O)NCc1ccc(S(=O)(=O)N2CCCN(C)CC2)cc1	none
Cc1ncsc1C(=O)N1CCCC(C(=O)c2ccc3ccccc3c2)C1 (centres undefined)	CRFBP-R2 block 60
COc1ccc(C(=O)NNC(=S)NC(=O)c2ccc(F)cc2)cc1Br	CRFR2-BP ag 77.5 (no result: IDE act, RTF Ca sens inh, cardiac RTF act)
O=C1C(Cl)=C(Nc2ccc3cn[nH]c3c2)C(=O)c2ccccc21	CRFBP-R2 block 95
CCCCCOC(=O)CSc1nnc(-c2cc(OC)c(OC)c(OC)c2)o1	none
Cn1c2c(c(=O)n3ncnc13)CCCC2	IDE inh 17
CC(=O)Nc1ccc(NC2=C(Cl)C(=O)c3ccccc3C2=O)cc1	CRFBP-R2 block active (no result: IDE inh, IDE act, RTF Ca sens inh, cardiac RTF act)
O=C(NNc1c(Cl)cncc1Cl)c1sccc1Cl	none
CC(OC(=O)c1ccc(-c2ccc(O)cc2)cc1)C(=O)NC1CCCCC1C (centres undefined)	CRFBP-R2 block 59.9
COc1ccccc1C/C(N)=N/OC(=O)COc1cc(C)cc(C)c1C	none
Cc1cc(NC(=O)CN2C(=O)NC3(CCCCCC3)C2=O)ccc1Br	none
COc1c(C(=O)Nc2ccc(CN3CCOCC3)cc2)cc2ccccc2c1Br	none
O=C(CCc1ccc(S(=O)(=O)N2CCOCC2)cc1)Nc1ccc(F)c(F)c1F	none
COc1cccc(CN2CCC(Oc3ccc(C(=O)NCc4ccccn4)cc3)CC2)c1O	CRFBP-R2 block 107.4 (no result: IDE inh)
COc1cccc2cc(-c3ccnc(=S)[nH]3)oc12	IDE inh 39 (no result: CRFR2-BP ag, IDE act, CRFBP-R2 block, RTF Ca sens inh, cardiac RTF act)
O=C(Nc1ccccn1)c1ccc(C(=O)c2ccccc2)cc1	CRFBP-R2 block 55

Screening results as filed in PubChem.
